# Assay results from PubChem BioAssay (EPA / NIEHS).
# Where “and” joins values, the source holds several entries; their conditions need not be identical. Identical values can stand only once. Records with an inconclusive call do not appear. Calls of active or inactive are those of the source. How the source made its calls: active means hit-call score of the fitted dose curve at least 0.9, where 1 is the maximum; inconclusive means response in the unintended direction; inactive means score below 0.9.
# Tests used:
# [1] = biological target: Estrogen receptor (Homo sapiens) + Estrogen receptor beta (Homo sapiens) (UniProt P03372+Q92731); assay: OT_ER_ERaERb_1440: Odyssey Thera (OT) 24-hour HEK293T Protein-Complementation Assay for Estrogen Receptor-alpha/-beta Homodimer (AID 2283356);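 further: heteromer of ER alpha and ER beta binding domains; hits raise reporter fluorescence and both agonists and antagonists give an increase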
# How it was run: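 Fragment complementation between ER alpha (310-547) and ER beta (263-489) ligand-binding domains in HEK293T cells; signal read 24 h post-dosing by laser scanning cytometer. Gain of fluorescence relative to DMSO fitted.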
# [2] = biological target: Estrogen receptor beta (Homo sapiens) (UniProt Q92731); assay: OT_ER_ERbERb_0480: Odyssey Thera (OT) 8-hour HEK293T Protein-Complementation Assay for Estrogen Receptor-beta/-beta Homodimer (AID 2283357);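 further: active means signal gain over DMSO baseline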
# How it was run: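 Cells (HEK293T, stable ER-beta LBD PCA pair) are treated 8 hours, fixed and Draq5-stained; signal is fluorescence intensity increase relative to vehicle, fitted in the gain direction.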
# [3] = biological target: human Peroxisome Proliferator-activated Receptor alpha (PPARa), PPARA (gene 5465) (UniProt Q07869); assay: NVS_NR_hPPARa: NovaScreen (NVS) Nuclear Receptor Binding Assay for human Peroxisome Proliferator-activated Receptor alpha (PPARa) (AID 2283359);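 further: activity means loss of TR-FRET signal versus DMSO baseline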
# How it was run: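 Chemicals were first screened in duplicate at 25 uM, and active ones were retested across concentration series. Binding was monitored by TR-FRET one hour after dosing, with decreased signal against DMSO counted as activity.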
# [4] = biological target: Glucocorticoid receptor (Homo sapiens) (UniProt P04150); assay: NVS_NR_hGR: NovaScreen (NVS) Nuclear Receptor Binding Assay for human Glucocorticoid Receptor (GR) (AID 2283363);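 on AC50: activity is loss of specific radioligand binding signal relative to DMSO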
# How it was run: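 Competitive displacement of a labelled ligand was measured on cell-free receptor preparations after 16 h exposure. Initial testing used 25 uM in duplicate with plate controls; confirmed actives went into concentration series.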
# [5] = biological target: Nuclear receptor subfamily 1 group I member 2 (Homo sapiens) (UniProt O75469); assay: NVS_NR_hPXR: NovaScreen (NVS) Nuclear Receptor Binding Assay for human Pregnane X Receptor (PXR) (AID 2283365);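 further: a drop in FRET signal versus DMSO baseline means the compound binds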
# How it was run: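 Human PXR binding measured by TR-FRET in a cell-free format, 2 h exposure. Single-concentration duplicates at 25 uM preceded concentration-response retests of actives; endpoint fitted positively relative to DMSO, loss of signal indicating binding.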
# PGR (gene 5241) = PGR (gene 5241) (UniProt P06401); assay: NVS_NR_hPR: NovaScreen (NVS) Nuclear Receptor Binding Assay for human Progestron Receptor (PR) (AID 2283360);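 further: active means loss of bound radioligand signal versus DMSO baseline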
# How it was run: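 Competitive displacement of a labelled radioligand from T47D-derived receptor protein is measured in a cell-free format. Initial testing uses 25 uM in duplicate, with positive and negative controls on every plate.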
# [6] = biological target: Retinoic acid receptor alpha (Homo sapiens) (UniProt P10276); assay: NVS_NR_hRAR_Antagonist: NovaScreen (NVS) Nuclear Receptor Binding Assay for human Retinoic Acid Alpha Receptor Antagonism (RAR) (AID 2283358)
# How it was run: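 TR-FRET, cell-free, antagonist format; 2 h incubation after dosing; DMSO = baseline; signal loss fitted; 25 uM duplicate primary, then conc. series.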
# [7] = biological target: human Thyroid Receptor Alpha (TRa), THRA (gene 7067) (UniProt P10827); assay: NVS_NR_hTRa_Antagonist: NovaScreen (NVS) Nuclear Receptor Binding Assay for human Thyroid Receptor Alpha Antagonism (TRa) (AID 2283362);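 further: activity is loss of signal relative to DMSO baseline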
# How it was run: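 Actives from a duplicate 25 uM single-point screen were retested in concentration series. The cell-free antagonist-format binding assay was read by AlphaLISA chemiluminescence at 1 h, scored as signal loss relative to DMSO.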
# [8] = biological target: Peroxisome proliferator-activated receptor gamma (Homo sapiens) (UniProt P37231); assay: NVS_NR_hPPARg: NovaScreen (NVS) Nuclear Receptor Binding Assay for human Peroxisome Proliferator-activated Receptor gamma (PPARg) (AID 2283370)
# How it was run: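 Fluorescence polarization readout of ligand binding to extracted human PPARg, measured at 2 h. Duplicate single-point screen at 25 uM, then concentration-series retesting; activity defined as signal loss versus DMSO.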
# [9] = biological target: Norway rat Vesicular Monoamine Transporter (VMAT2), neurotransmitter transporter, Slc18a2 (gene 25549) (UniProt Q01827); assay: NVS_TR_rVMAT2: NovaScreen (NVS) Transporter Assay for Norway rat Vesicular Monoamine Transporter (VMAT2), neurotransmitter transporter (AID 2283376);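 further: actives lower the bound radioligand signal below the DMSO level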
# How it was run: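 Tissue: rat forebrain extract. Format: competitive radioligand binding, cell-free. Timepoint: 1 h. Readout: filter radiodetection/scintillation. Screen: 25 uM in duplicate, then concentration series for actives. Baseline: DMSO.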
# [10] = system: guinea pig Dopamine Transporter (DAT), gene 100714898; assay: NVS_TR_gDAT: NovaScreen (NVS) Transporter Assay for guinea pig Dopamine Transporter (DAT) (AID 2283369);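 further: active compounds lower bound radioligand signal relative to DMSO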
# How it was run: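 Radioligand displacement on membranes from guinea pig striatum, 2 h exposure, bound label counted by filtration and scintillation. Tested at 25 uM in duplicate, then actives in concentration series to 50 uM; DMSO as negative control.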
# [11] = biological target: human Dopamine Transporter (DAT), SLC6A3 (gene 6531) (UniProt Q01959); assay: NVS_TR_hDAT: NovaScreen (NVS) Transporter Assay for human Dopamine Transporter (DAT) (AID 2283374);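 further: activity means loss of bound radioligand signal relative to DMSO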
# How it was run: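 Test chemicals were first screened in duplicate at 25 uM, with actives retested as concentration series. Displacement of a specific radioligand from cell-free human dopamine transporter was measured after 1 h by filtration and scintillation counting.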
# [12] = biological target: Retinoic acid receptor alpha (Homo sapiens) (UniProt P10276); assay: NVS_NR_hRARa_Agonist: NovaScreen (NVS) Nuclear Receptor Binding Assay for human Retinoic Acid Alpha Receptor Agonism (RAR) (AID 2283361)
# How it was run: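 Readout is time-resolved fluorescence resonance energy transfer after a 2 h exposure of cell-free extracted receptor protein. Initial testing used 25 uM in duplicate, with concentration-response follow-up for active chemicals.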
# [13] = biological target: guinea pig Sigma Receptor, Non-selective Binding, SIGMAR1 (gene 100135589) (UniProt Q60492); assay: NVS_OR_gSIGMA_NonSelective: NovaScreen (NVS) Nuclear Receptor Binding Assay for guinea pig Sigma Receptor, Non-selective Binding (AID 2283367)
# How it was run: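 gp brain membr., radioligand displacement, 1 h, filtration + scint. counting; DMSO = baseline; 25 uM x2 primary, conc.-response confirm.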
# [14] = biological target: human Serotonin Transporter (SERT), SLC6A4 (gene 6532) (UniProt P31645); assay: NVS_TR_hSERT: NovaScreen (NVS) Transporter Assay for human Serotonin Transporter (SERT) (AID 2283372)
# How it was run: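 Radioligand binding to native SERT in human platelet membranes, read by filter-based scintillation counting 1 h after dosing. Primary screen in duplicate at 25 uM; actives followed up in concentration series; loss of signal versus DMSO baseline.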
# [15] = system: rat Norepinephrine Transporter (NET), gene 83511; assay: NVS_TR_rNET: NovaScreen (NVS) Transporter Assay for rat Norepinephrine Transporter (NET) (AID 2283373)
# How it was run: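 Rat forebrain membranes; radioligand binding measured by filter-based scintillation counting 1 hour after dosing. Loss of specific binding versus DMSO baseline scored; primary screen in duplicate at 25 uM, actives followed up in concentration series.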
# [16] = biological target: rat Serotonin Transporter (SERT), Slc6a4 (gene 25553) (UniProt P31652); assay: NVS_TR_rSERT: NovaScreen (NVS) Transporter Assay for rat Serotonin Transporter (SERT) (AID 2283375)
# How it was run: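 Radioligand binding with competitive displacement on rat forebrain membrane preparations, counted by filtration and scintillation after 1 h. Primary single-point duplicates at 25 uM; active chemicals followed up in concentration-response. DMSO served as baseline.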
# Chain of human Serotonin Transporter (SERT), SLC6A4 (gene 6532) (P31645 whole entry, looked up): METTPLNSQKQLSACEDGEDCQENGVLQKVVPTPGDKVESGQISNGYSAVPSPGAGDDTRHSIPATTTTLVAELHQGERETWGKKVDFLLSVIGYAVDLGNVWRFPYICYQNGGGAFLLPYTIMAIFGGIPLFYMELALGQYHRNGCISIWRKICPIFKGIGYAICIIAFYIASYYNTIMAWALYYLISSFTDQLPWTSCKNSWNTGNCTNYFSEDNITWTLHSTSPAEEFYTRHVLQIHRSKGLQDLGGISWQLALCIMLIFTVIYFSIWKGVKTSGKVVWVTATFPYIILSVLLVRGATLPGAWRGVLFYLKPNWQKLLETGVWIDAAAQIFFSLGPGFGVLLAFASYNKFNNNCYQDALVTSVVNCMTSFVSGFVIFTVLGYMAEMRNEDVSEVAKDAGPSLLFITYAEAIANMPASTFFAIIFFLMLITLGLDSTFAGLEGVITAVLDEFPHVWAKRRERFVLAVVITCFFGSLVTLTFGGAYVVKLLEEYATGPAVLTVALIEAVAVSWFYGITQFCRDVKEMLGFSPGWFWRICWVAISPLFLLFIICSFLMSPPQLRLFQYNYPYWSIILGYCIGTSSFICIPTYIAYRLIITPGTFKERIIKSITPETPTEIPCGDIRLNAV
# Chain of human Thyroid Receptor Alpha (TRa), THRA (gene 7067) (P10827 whole entry, looked up): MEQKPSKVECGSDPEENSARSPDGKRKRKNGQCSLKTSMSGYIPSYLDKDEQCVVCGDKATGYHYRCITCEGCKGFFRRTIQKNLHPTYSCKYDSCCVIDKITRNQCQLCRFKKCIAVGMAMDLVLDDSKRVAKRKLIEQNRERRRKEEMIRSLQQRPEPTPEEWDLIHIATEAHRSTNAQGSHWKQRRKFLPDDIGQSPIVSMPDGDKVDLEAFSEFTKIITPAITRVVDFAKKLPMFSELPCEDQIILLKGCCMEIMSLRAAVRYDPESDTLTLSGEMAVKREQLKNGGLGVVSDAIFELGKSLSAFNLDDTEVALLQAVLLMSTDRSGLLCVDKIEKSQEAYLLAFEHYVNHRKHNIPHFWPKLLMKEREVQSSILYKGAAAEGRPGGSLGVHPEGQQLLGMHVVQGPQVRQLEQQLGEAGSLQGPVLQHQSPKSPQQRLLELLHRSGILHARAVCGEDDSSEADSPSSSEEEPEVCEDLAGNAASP
# Chain of human Peroxisome Proliferator-activated Receptor alpha (PPARa), PPARA (gene 5465) (Q07869 whole entry, looked up): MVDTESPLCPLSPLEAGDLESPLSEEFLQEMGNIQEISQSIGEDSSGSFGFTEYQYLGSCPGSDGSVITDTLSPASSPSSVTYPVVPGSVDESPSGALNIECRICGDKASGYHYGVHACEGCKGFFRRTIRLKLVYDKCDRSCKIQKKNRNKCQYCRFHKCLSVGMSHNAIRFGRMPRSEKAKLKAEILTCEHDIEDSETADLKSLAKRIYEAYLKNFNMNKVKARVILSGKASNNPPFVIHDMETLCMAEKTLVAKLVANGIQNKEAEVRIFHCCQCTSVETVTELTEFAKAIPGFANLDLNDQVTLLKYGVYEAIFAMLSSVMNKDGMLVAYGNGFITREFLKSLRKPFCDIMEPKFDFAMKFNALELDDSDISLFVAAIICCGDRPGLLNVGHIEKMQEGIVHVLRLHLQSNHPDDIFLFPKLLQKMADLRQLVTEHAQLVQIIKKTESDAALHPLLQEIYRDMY
# Chain of Estrogen receptor (Homo sapiens) + Estrogen receptor beta (Homo sapiens) (P03372 whole entry, looked up, the tested form may be a part): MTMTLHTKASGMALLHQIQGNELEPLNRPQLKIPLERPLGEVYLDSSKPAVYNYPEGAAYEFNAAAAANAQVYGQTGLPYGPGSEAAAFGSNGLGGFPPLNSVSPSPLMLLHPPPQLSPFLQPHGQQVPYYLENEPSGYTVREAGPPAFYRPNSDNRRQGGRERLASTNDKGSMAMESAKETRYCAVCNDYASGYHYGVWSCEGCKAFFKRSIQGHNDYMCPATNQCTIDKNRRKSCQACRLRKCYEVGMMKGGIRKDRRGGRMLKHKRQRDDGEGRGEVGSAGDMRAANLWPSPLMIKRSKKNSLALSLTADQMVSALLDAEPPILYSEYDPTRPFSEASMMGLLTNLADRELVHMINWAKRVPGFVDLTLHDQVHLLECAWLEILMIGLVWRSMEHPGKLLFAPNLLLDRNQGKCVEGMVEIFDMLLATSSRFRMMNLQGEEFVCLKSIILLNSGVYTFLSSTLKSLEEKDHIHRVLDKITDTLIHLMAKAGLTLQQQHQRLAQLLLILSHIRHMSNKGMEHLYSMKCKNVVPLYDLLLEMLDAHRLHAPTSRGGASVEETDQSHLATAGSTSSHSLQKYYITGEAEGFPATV
# Chain of Estrogen receptor (Homo sapiens) + Estrogen receptor beta (Homo sapiens) (Q92731 whole entry, looked up, the tested form may be a part): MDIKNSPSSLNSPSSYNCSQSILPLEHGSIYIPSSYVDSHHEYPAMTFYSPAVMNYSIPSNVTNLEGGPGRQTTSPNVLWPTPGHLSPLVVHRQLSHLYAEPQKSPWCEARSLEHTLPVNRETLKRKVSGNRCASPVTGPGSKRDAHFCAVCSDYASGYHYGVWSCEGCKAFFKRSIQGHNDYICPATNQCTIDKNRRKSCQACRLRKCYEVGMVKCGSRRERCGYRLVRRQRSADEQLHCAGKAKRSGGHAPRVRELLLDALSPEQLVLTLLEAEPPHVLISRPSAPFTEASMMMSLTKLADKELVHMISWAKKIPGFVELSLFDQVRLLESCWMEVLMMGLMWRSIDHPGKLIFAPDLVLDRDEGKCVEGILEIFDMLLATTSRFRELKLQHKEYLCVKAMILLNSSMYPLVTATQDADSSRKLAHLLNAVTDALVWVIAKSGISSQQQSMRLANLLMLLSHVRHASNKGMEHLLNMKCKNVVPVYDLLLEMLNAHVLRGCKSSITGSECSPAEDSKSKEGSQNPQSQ
# Chain of Nuclear receptor subfamily 1 group I member 2 (Homo sapiens) (O75469 whole entry, looked up): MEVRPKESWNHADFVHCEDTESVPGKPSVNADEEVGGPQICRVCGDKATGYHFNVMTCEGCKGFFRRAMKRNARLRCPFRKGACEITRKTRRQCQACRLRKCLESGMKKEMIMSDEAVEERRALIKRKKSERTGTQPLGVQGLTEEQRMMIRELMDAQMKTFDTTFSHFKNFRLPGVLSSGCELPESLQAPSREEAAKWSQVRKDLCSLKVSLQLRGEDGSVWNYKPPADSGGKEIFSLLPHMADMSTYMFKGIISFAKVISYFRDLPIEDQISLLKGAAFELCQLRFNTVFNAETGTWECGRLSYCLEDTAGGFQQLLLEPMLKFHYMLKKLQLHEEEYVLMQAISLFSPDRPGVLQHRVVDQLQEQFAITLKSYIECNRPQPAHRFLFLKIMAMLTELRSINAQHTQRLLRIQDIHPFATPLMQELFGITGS
# Chain of Peroxisome proliferator-activated receptor gamma (Homo sapiens) (P37231 whole entry, looked up): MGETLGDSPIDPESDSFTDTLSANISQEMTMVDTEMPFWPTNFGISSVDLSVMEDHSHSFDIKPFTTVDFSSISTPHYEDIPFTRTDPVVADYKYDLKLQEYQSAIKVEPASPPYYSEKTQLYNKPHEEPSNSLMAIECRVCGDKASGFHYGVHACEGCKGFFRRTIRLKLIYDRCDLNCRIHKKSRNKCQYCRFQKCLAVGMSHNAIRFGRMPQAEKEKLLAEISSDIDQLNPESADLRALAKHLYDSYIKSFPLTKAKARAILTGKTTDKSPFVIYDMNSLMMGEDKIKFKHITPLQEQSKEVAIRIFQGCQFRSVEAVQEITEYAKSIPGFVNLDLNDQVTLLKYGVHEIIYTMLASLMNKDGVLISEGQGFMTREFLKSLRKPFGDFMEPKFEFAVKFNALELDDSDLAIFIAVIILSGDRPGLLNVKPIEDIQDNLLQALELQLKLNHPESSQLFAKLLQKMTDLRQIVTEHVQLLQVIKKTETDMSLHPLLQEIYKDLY
# Chain of human Dopamine Transporter (DAT), SLC6A3 (gene 6531) (Q01959 whole entry, looked up): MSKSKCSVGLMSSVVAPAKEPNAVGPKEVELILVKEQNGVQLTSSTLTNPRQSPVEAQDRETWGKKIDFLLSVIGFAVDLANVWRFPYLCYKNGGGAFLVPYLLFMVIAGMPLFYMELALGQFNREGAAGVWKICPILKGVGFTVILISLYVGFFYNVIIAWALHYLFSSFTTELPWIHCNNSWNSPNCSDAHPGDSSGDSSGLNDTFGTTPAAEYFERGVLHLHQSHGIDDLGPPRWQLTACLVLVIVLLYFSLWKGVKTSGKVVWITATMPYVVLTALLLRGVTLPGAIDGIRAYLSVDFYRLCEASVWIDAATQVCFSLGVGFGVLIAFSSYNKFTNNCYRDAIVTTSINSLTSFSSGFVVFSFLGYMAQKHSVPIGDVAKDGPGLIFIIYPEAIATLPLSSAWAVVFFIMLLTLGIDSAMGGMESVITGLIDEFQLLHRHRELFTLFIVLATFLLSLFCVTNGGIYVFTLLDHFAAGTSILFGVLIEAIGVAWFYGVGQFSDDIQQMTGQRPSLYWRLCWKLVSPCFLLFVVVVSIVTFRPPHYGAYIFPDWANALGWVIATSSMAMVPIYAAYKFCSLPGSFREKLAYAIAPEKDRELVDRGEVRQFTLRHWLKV
# Chain of Retinoic acid receptor alpha (Homo sapiens) (P10276 whole entry, looked up): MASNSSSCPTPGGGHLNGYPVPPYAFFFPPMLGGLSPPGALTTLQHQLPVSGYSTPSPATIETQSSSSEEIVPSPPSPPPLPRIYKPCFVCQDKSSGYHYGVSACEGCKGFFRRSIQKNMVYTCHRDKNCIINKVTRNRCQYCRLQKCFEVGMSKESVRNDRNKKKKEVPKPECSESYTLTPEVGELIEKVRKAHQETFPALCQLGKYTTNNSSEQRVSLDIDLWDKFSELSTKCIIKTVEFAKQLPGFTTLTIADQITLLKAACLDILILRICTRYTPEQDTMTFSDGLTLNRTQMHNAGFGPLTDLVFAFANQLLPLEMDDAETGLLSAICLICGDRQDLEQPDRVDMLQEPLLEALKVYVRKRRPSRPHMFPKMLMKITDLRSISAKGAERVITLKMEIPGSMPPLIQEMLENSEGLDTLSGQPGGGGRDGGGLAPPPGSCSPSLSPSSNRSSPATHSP
# Chain of guinea pig Sigma Receptor, Non-selective Binding, SIGMAR1 (gene 100135589) (Q60492 whole entry, looked up): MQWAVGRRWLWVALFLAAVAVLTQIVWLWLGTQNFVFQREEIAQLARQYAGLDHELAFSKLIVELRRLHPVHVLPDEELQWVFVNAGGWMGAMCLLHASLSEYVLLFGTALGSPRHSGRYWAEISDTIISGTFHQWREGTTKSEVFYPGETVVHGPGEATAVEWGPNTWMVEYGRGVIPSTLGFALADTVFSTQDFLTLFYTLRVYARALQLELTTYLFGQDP
structure (smiles),measurement,setting,value
C=CC(=O)NCNC(=O)C=C,outcome,[1],inactive
same,outcome,[2],inactive
OCC(O)CO,outcome,[1],inactive
same,outcome,[2],inactive
same,outcome,[3],inactive
same,AC50,[4],4.96 µM (active)
same,AC50,[5],5.1 µM (active)
Cc1ccc(O)c(C)c1,outcome,[1],inactive
same,outcome,[2],inactive
same,outcome,[3],inactive
same,outcome,PGR (gene 5241),inactive
c1ccc(-c2ccccc2)cc1,outcome,[1],inactive
same,outcome,[2],inactive
Oc1ccc(Cl)cc1Cl,outcome,[1],inactive
same,AC50,[2],50 µM (active)
same,outcome,[6],inactive
same,outcome,PGR (gene 5241),inactive
same,outcome,[7],inactive
same,outcome,[8],inactive
Cc1cc2c3c(c1)C(c1ccccc1)=N[C@@H](NC(=O)c1ccncc1)C(=O)N3CC2,outcome,[1],inactive
same,outcome,[3],inactive
same,AC50,[8],4.96 µM (active)
same,outcome,[9],inactive
CCCCCCCCOC(=O)c1ccccc1C(=O)OCCCCCCCC,outcome,[1],inactive
same,outcome,[2],inactive
same,outcome,[8],inactive
O=NN(c1ccccc1)c1ccccc1,outcome,PGR (gene 5241),inactive
same,outcome,[10],inactive
same,outcome,[8],inactive
CO/C=C(/C(=O)OC)c1ccccc1COc1cccc(C(F)(F)F)n1,outcome,[1],inactive
same,outcome,[2],inactive
same,outcome,[8],inactive
Cc1cccc(C)c1N,outcome,[1],inactive
same,outcome,[2],inactive
same,AC50,[8],0.0218 µM (active)
Cc1cc(-c2ccc(N)c(C)c2)ccc1N,outcome,[6],inactive
same,outcome,[5],inactive
same,AC50,[11],19.5 µM (active)
CCNc1nc(NC(C)C)nc(SC)n1,outcome,[2],inactive
Cc1cc(O)ccc1Cl,AC50,[1],43.7 µM (active)
same,AC50,[2],47 µM (active)
same,outcome,[10],inactive
Nn1cnnc1,outcome,[1],inactive
same,outcome,[2],inactive
same,outcome,[8],inactive
same,AC50,[9],10.9 µM (active)
O=C(NC(=O)c1cc(F)c(F)cc1Cl)Nc1cc(F)ccc1N1CCC(C(=O)O)CC1,outcome,[8],inactive
ClC1=C(Cl)[C@]2(Cl)[C@@H]3[C@@H]4C[C@@H]([C@H]5O[C@@H]45)[C@@H]3[C@@]1(Cl)C2(Cl)Cl,outcome,[12],inactive
same,outcome,[4],inactive
same,outcome,[8],inactive
COS(=O)(=O)OC,outcome,[12],inactive
same,outcome,[13],inactive
CCOC(=O)C(O)(c1ccc(Cl)cc1)c1ccc(Cl)cc1,outcome,[1],inactive
same,outcome,[2],inactive
same,outcome,[4],inactive
same,AC50,[10],14.3 µM (active)
same,AC50,[11],3.45 µM (active)
Cc1ccccc1O,outcome,[2],inactive
Clc1ccc(C(c2ccccc2Cl)C(Cl)(Cl)Cl)cc1 (stereo not given),AC50,[2],2.09 µM (active) and 3.59 µM (active) and 1.83 µM (active)
same,outcome,[5],inactive
CC1=C2C[C@H]3[C@@H](CC=C4C[C@@H](O)CC[C@@]43C)[C@@H]2CC[C@]12O[C@@H]1C[C@H](C)CN[C@H]1[C@H]2C,outcome,[12],inactive
same,outcome,[5],inactive
same,outcome,[14],inactive
same,outcome,[9],inactive
Nc1ccc(-c2ccc(N)cc2)cc1,outcome,[1],inactive
same,outcome,[2],inactive
same,AC50,[13],25 µM (active)
same,AC50,[10],12.8 µM (active)
same,outcome,[8],inactive
same,AC50,[15],14.3 µM (active)
same,outcome,[11],inactive
CCCCCCCCCC[N+](C)(C)CCCCCCCCCC,outcome,[1],inactive
same,AC50,[3],0.861 µM (active)
same,AC50,[4],5.53 µM (active)
same,AC50,[13],0.432 µM (active)
same,AC50,[10],25 µM (active)
same,outcome,[8],inactive
same,AC50,[14],13.4 µM (active)
same,AC50,[11],5.73 µM (active)
same,AC50,[16],12.6 µM (active)
same,AC50,[9],13.4 µM (active)
CCC(C)(CC)c1cc(NC(=O)c2c(OC)cccc2OC)on1,outcome,[2],inactive
CC(C)C(=O)OCC(C)(C)C(OC(=O)C(C)C)C(C)C (stereo not given),outcome,[1],inactive
same,outcome,[2],inactive
same,outcome,[8],inactive
Cc1ccccc1CO[C@@H]1C[C@@]2(C(C)C)CC[C@]1(C)O2,outcome,[6],inactive
same,AC50,[14],4.86 µM (active)
same,AC50,[11],11.2 µM (active)
same,AC50,[16],6.62 µM (active)
O=S(=O)(O)C(F)(F)C(F)(F)C(F)(F)C(F)(F)C(F)(F)C(F)(F)F,outcome,[3],inactive
same,outcome,[7],inactive
same,outcome,[8],inactive
Cc1ccccc1[N+](=O)[O-],outcome,[1],inactive
same,outcome,PGR (gene 5241),inactive
O=C(O)C(F)(F)C(F)(F)C(F)(F)C(F)(F)C(F)(F)C(F)(F)C(F)(F)C(F)(F)C(F)(F)F,outcome,[4],inactive
same,AC50,[5],25 µM (active)
same,AC50,[8],8.21 µM (active)
CC(c1ccc(O)cc1)(c1ccc(O)cc1)c1ccc(O)cc1,AC50,[8],4.96 µM (active)
CCC(C)c1cc([N+](=O)[O-])cc([N+](=O)[O-])c1O (stereo not given),outcome,[1],inactive
same,outcome,[2],inactive
same,outcome,[8],inactive
c1cc2ccc3cccc4ccc(c1)c2c34,outcome,[3],inactive
ClC(Cl)=C(c1ccc(Cl)cc1)c1ccc(Cl)cc1,outcome,[3],inactive
same,outcome,[7],inactive
same,outcome,[11],inactive
same,outcome,[9],inactive
Oc1c(Cl)c(Cl)c(Cl)c(Cl)c1Cl,outcome,[3],inactive
same,outcome,PGR (gene 5241),inactive
same,outcome,[4],inactive
same,outcome,[8],inactive
